Screens as filed in PubChem BioAssay.
D2 PAM-1: Beta-Arrestin HTS for Positive Allosteric Modulators of the Human D2 Dopamine Receptor: Potentiators. D(2) dopamine receptor (Homo sapiens), P14416. 360,000 compounds, 0.23% hits. DiscoveRx D2 beta-arrestin cells, luminescence, 90 min; 100% = 57 uM dopamine signal. AID 624464, 2012. potentiation, % (no concentration beside the values); in the data active means potentiation above about 50%; inconclusive means mostly about 30% to 49%
Target sequence (P14416 whole entry, looked up): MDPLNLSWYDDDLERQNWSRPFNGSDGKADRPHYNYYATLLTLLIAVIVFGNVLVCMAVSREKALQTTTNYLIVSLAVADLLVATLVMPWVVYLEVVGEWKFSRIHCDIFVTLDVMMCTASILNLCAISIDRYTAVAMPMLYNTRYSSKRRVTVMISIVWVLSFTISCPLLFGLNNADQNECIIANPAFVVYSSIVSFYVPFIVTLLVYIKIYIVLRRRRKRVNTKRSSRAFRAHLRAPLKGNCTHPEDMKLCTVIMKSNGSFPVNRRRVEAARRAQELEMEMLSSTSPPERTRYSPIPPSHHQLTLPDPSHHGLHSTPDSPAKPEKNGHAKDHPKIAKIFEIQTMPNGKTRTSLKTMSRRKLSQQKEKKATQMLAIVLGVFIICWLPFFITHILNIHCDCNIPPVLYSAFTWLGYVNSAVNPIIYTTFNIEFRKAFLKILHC
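PathHunter beta-arrestin assay in DiscoveRx D2 cells. Compounds were added with an EC20 of dopamine (50 nM final) for 90 min at 37 deg C. Luminescence was read 1 h after detection reagent, with 57 uM dopamine as the EC100 control.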
D2 antagonist: HTS Assay for Allosteric Antagonists of the Human D2 Dopamine Receptor: Primary Screen for Antagonists; D(2) dopamine receptor (Homo sapiens), P14416; HEK293 TREx D2 cells, calcium flux, dopamine EC80; 340,000 compounds, 2% hits; inhibition, % at 10 µM; in the data active means inhibition above about 30%; inactive means below that, where a call was filed; further: 0% is about no effect
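Antagonism is scored as inhibition of an EC80 dopamine-evoked calcium signal in a force-coupled, tetracycline-inducible HEK293 T-REx D2 line, with compound present 180 s before agonist.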
D2 PAM-2: HTS Assay for Positive Allosteric Modulators of the Human D2 Dopamine Receptor: Primary Screen for Potentiators; D(2) dopamine receptor (Homo sapiens), P14416; 340,000 compounds, 0.34% hits; HEK293 T-REx D2, calcium flux, EC20 dopamine potentiation; AID 485347, 2010; potentiation, % at 10 µM;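 active means potentiation over 3 SD above the plate norm, cut at about 30% in these data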; further: 0% is about no effect
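Tetracycline-induced Hek293 Trex D2 cells, force-coupled to calcium, loaded with no-wash calcium dye. Compound added with 180 s kinetic read for agonism, then EC20 dopamine and a further 180 s read for potentiation.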
D2 ag-1: Beta-Arrestin HTS for Positive Allosteric Modulators of the Human D2 Dopamine Receptor: Agonists | activation, % (no concentration beside the values) | AID 624465, 2012 | D(2) dopamine receptor (Homo sapiens), P14416 | DiscoveRx PathHunter D2 beta-arrestin, luminescence, 90 min; 100% = 57 uM dopamine signal | 360,000 compounds, 0.084% hits; in the data active means activation above about 40%; inconclusive means between about 15% and that limit
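DiscoveRx PathHunter D2 beta-arrestin cells (2,100/well) attached overnight, then compound-stimulated 90 min at 37 C in HBSS/10 mM HEPES/0.1% Tween-20 buffer; beta-galactosidase complementation read by luminescence after 1 h at ambient temperature. Dopamine 57 uM final (EC100) as control.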
D2 ag-2: HTS Assay for Allosteric Agonists of the Human D2 Dopamine Receptor: Primary Screen for Agonists; activation, % at 2 µM; D(2) dopamine receptor (Homo sapiens), P14416; HEK293 T-REx D2 cells, calcium flux agonist mode; 340,000 compounds, 0.53% hits;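 active means activation over 3 SD above normal in the single-dose calcium agonist read, cut at about 30% in these data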; further: 0% is about no effect
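Calcium-flux readout, 1 cycle/sec over 180 s following compound pin transfer, in inducible HEK293 Trex D2 cells (force-coupled); dopamine controls included. Positive calcium responses during this window marked compounds as potential agonists.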
D3 ag: qHTS of D3 Dopamine Receptor Agonist: D3 Dopamine Receptor B-arrestin Agonist Confirmatory Assay; Potency, µM (doses to about 76.9 µM), for the others: top-dose activation, usual class: activators; AID 720506, 2013; 2,300 compounds, 4% hits; shares compounds with D2 ag-2; DiscoveRx D3 beta-arrestin cells, luminescence, 90 min;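 further: potency means the concentration at half of the fitted maximal effect; 100% = dopamine control response; nearly all actives have a fitted effect of over 70% in size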
D2 ag-3: qHTS of D3 Dopamine Receptor Agonist: D2 Dopamine Receptor B-arrestin Agonist Counterscreen; shares compounds with D2 ag-2; DiscoveRx PathHunter D2 beta-arrestin, luminescence, 90 min; response scale: percent relative to full dopamine signal; Potency, µM (doses to about 76.9 µM), for inactives: top-dose activation, actives largely listed as activators; 2,300 compounds, 5.9% hits; further: potency means the concentration at half of the fitted maximal effect; % of control where 0% means no effect; nearly all actives have a fitted effect of over 70% in size
The depositor's hits bear a star; ? = inconclusive; . = no result shown; ! = repeats disagree. Shown are actives, neighbours in structure and some others; about 2.4% of the full set was active somewhere. Unless noted, the call rests on the fitted dose curve; in most records, active means well fitted activation curve with a large enough effect; inconclusive means small, poorly fitted or top-dose-only effect; inactive means flat fitted curve, though single readings scatter.

SMILES	D2 PAM-1	D2 antagonist	D2 PAM-2	D2 ag-1	D2 ag-2	D3 ag	D2 ag-3
O=C(N[C@H]1CCC(=O)N(CCSc2ccc(Br)cc2)CC1)OCc1ccccc1	2	-1	-16	0	0	3%	13%
CCOCC(=O)Nc1ccc(OCc2ccccc2)cc1	-1	1	1	-7	0	.	.
Cc1cc(=O)[nH]c(SCC(=O)Nc2ccc(F)cc2)c1C#N	0	-4	-4	-1	1	.	.
O=C1c2cccc3c([N+](=O)[O-])ccc(c23)C(=O)N1c1ccccn1	?	17	11	?	1	.	.
O=S(=O)(NCC1CCCN(Cc2ccccc2O)C1)c1cccc2cccnc12 (stereo unspecified)	-36	18	-21	-3	49*	-6%	0%
CN(c1ccccc1)S(=O)(=O)c1ccc(NC(=O)c2nc(S(C)(=O)=O)ncc2Cl)cc1	-63	3	8	-11	6	-21%	-11%
Cc1ccc(C(=O)N2CCN(Cc3ccc4c(c3)OCO4)CC2)o1	-35	.	.	3	.	11%	6%
CC(=O)C1=C(C)Nc2ncnn2C1c1cccc(Br)c1 (stereo unspecified)	-14	-4	5	0	-3	.	.
CCCNC(=O)C(Cc1ccc(Cl)cc1)NC(=O)c1ccc(C#N)cc1 (stereo unspecified)	-1	2	1	-9	0	-2%	-4%
Cc1cc2nc(C3CCN(CC4COc5ccccc5O4)CC3)[nH]c2cc1C (stereo unspecified)	-8	11	-19	4	47*	17%	?
C/C(Cn1cnc([N+](=O)[O-])n1)=N\NC(=O)c1ccc(O)cc1O	1	-4	17	-4	6	?	1%
Cc1ccc(-c2nnc(-c3ccc4c(c3)OCO4)o2)cc1	-10	-12	17	-3	5	.	.
COCCCNC(=O)C1CCN(C(=O)c2cnn(-c3ccccc3)c2-n2cccc2)CC1	.	.	3	.	0	.	.
Cc1ccc(N2CC(C(=O)N3CCC(C(=O)Nc4ccc(Br)cc4)CC3)CC2=O)cc1 (stereo unspecified)	-9	11	3	2	3	.	.
Cc1cccc(OCC(=O)N(Cc2ccccc2)c2c(N)n(Cc3ccccc3)c(=O)[nH]c2=O)c1	-1	11	-4	-7	0	.	.
COc1cc(OC)c(NC(=O)Nc2ccc3c(c2)N(C)C(=O)c2ccccc2S3)cc1Cl	.	.	-4	.	1	.	.
Cc1cccc(N2CCN(Cc3nc(CC4CC4)no3)CC2)n1	-4	-33	-10	2	30	-5%	-5%
COC(=O)C1CCN(Cc2ccc(C)cc2)CC1	15	69*	-23	?	75*	3%	?
CCC1(c2ccc(F)cc2)NC(=O)N(CC(=O)N2CCOCC2)C1=O (stereo unspecified)	-1	13	-7	-1	-1	.	.
Cc1cccc(NC(=O)CCN2CCC(C)CC2)c1	-15	-11	5	1	1	.	.
O=CC(=Cc1ccccc1)c1ccccc1	-8	.	.	-6	.	.	.
OC1(CNCc2ccccc2)C2CC3CC(C2)CC1C3 (stereo unspecified)	-14	56*	-19	1	49*	-16%	4%
CCN1CCC2(CC1)C(C#N)=C(N)Oc1c2sc2nc(C)cc(C)c12	-16	53*	-23	6	67*	16%	8%
Cc1ccc(OCCCC(=O)Nc2nc3ccccc3[nH]2)cc1	8	-12	11	5	0	.	.
Cc1ccc(/C([O-])=C(/C(=S)NCc2ccccc2)[n+]2ccccc2)cc1[N+](=O)[O-]	-4	8	-18	-4	31*	-15%	-7%
SMILES	D2 PAM-1	D2 antagonist	D2 PAM-2	D2 ag-1	D2 ag-2	D3 ag	D2 ag-3
O=C(COC(=O)c1ccc(O)cc1O)NC1CCCCCC1	-6	-15	11	-3	-1	.	.
CCC1CN(C(=O)N2CCC(C(=O)NCCC3=CCCCC3)CC2)c2cc(C)ccc2O1 (stereo unspecified)	.	.	1	.	0	.	.
O=C(O)COCC(=O)Nc1ccc(OCCc2ccccc2)cc1	-3	0	-4	-2	0	-4%	2%
COc1cccc(OC)c1C(=O)OCC(=O)N1CCC(Cc2ccccc2)CC1	-3	.	.	0	.	.	.
O=C(c1cccc2ccccc12)N1CCC(N2CCN(c3ccccc3)CC2)CC1	16	75*	-22	7	77*	1.4µM*	?
CCN(CC(=O)Nc1ccccc1C(F)(F)F)C(=O)c1ccccc1Sc1ccccc1C#N	4	4	-7	-2	0	-4%	-5%
O=C(/C=C/c1ccccc1)NCC(=O)N/N=C/c1cccs1	-4	3	-19	-3	43*	-9%	-1%
COc1ccc(S(N)(=O)=O)cc1C(=O)NCCCN1CCN(c2cccc(Cl)c2)CC1	-12	50*	-19	10	56*	13%	24%
Nc1c(C(=O)CSc2n[nH]c(-c3ccccc3)n2)c(=O)[nH]c(=O)n1C1CC1	10	-8	-27	?	66*	3%	15%
Cc1nc2ncnn2c(N2CCN(c3cccc(C(F)(F)F)c3)CC2)c1C	-6	.	.	2	.	.	.
CN(C(=O)c1ccccc1C(=O)OCC(=O)c1ccc(F)cc1)c1ccccc1	-8	23	-8	-3	0	-4%	0%
O=C(Nc1ccc(S(=O)(=O)N2CCc3ccccc3C2)cc1)C1CCCO1 (stereo unspecified)	-11	11	-15	-2	0	.	.
